Data on 42 compounds can be found in PubChem BioAssay AID651582 (Sanford-Burnham Center for Chemical Genomics, 2012).

Each structure is given as a SMILES string. About 1,500 (0.65%) of roughly 230,000 compounds were called active.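 The calls were made as follows: active = pattern-corrected inhibition of lipid staining of at least 50% with the nuclear-stain viability signal not falling by more than 50%; inactive = the rest, inconclusive results apart.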 Only a selection was taken, and actives are over-represented in it overall.

The nature of this experiment: TAG lipid buildup reduction in H9c2 cells – cell-based, uHTS, fluorescence, primary screen (AID 651582).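 As to inhibition: 0% = DMSO wells and 100% = triacsin C control wells.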 To be noted: Nile Red lipid (TAG) fluorescence, at 12.5 µM, cells loaded with 200 µM oleic acid; DAPI nuclei signal change (viability), lower = more cytotoxic: measured here: DAPI nuclei count viability; inhibition: stronger effect = higher value.
In the case of `CC(=O)c1cccc(-c2cnc3c(NC=O)cc(-c4ccc(N(C)C)cc4)cn23)c1`, the DAPI nuclei signal change (viability), lower = more cytotoxic was -34.1% and the inhibition (in general, the relative decrease from the control value, in per cent) is 25.5% (inactive).

Consider `O=C(C1Cc2ccccc2CN1C(=O)c1ccco1)N1CCN(c2ccccc2)CC1` (centres undefined), for which the DAPI nuclei signal change (viability), lower = more cytotoxic turned out to be 0.303% and the inhibition was 25.4% (inactive).

With `Cc1ccccc1NC(=O)CSc1nc2ccc(Nc3nc(N4CCOCC4)nc(N4CCOCC4)n3)cc2s1`, the DAPI nuclei signal change (viability), lower = more cytotoxic is -7.17% and the inhibition is 62.6% (active).

Consider `CCOC(=O)c1cc(-c2sc(NC(=O)c3ccccc3)nc2C)n(Cc2ccccc2)n1`, for which the DAPI nuclei signal change (viability), lower = more cytotoxic was determined as -2.4% and the inhibition is 44.7% (inactive).

Regarding `O=C(Nc1ccc2oc(-c3ccc4ccccc4c3)nc2c1)c1cccs1`, the DAPI nuclei signal change (viability), lower = more cytotoxic was 21.1% and the inhibition was 33% (inactive).

Take `O=c1c(Cl)c(NC2CC2)cnn1-c1ccccc1`: the DAPI nuclei signal change (viability), lower = more cytotoxic worked out at -5.81% and the inhibition is -2.29% (inactive).

With `COC(=O)Nc1nc2ccc(Sc3ccccc3)cc2[nH]1`, the DAPI nuclei signal change (viability), lower = more cytotoxic is -43.5% and the inhibition was 58.7% (active).

In the case of `CN(C)CCCN(C(=O)COc1ccccc1)c1nc2c(Cl)cccc2s1`, the DAPI nuclei signal change (viability), lower = more cytotoxic was -0.936% and the inhibition is 15.4% (inactive).

Turning to `CCN(CC)c1ncnc2c1ncn2[C@H]1CN(Cc2cccs2)C[C@@H](CO)O1`, the DAPI nuclei signal change (viability), lower = more cytotoxic is -0.273% and the inhibition is -11.2% (inactive).

As for `COc1ccc(-c2c(C#N)cnc(C)c2C)c(O)c1OC`, the DAPI nuclei signal change (viability), lower = more cytotoxic turned out to be -5.41% and the inhibition is 12.5% (inactive).

With `O=C1c2ccccc2C(=O)c2c1cccc2N1CCN(Cc2ccccc2)CC1`, the DAPI nuclei signal change (viability), lower = more cytotoxic is 4.09% and the inhibition was 114% (active).

For `Cc1cs/c(=N\N=C\c2ccc(O)cc2)n1Cc1ccco1`, the DAPI nuclei signal change (viability), lower = more cytotoxic worked out at -3.51% and the inhibition is -2.08% (inactive).

As to `Cc1onc(NC(=O)c2ccc([N+](=O)[O-])o2)c1Br`, the DAPI nuclei signal change (viability), lower = more cytotoxic is -38.7% and the inhibition is 59.1% (active).

Regarding `C=CCn1c(CSc2nc3ccccc3s2)nnc1SCC(=O)NCc1ccco1`, the DAPI nuclei signal change (viability), lower = more cytotoxic came to -7.04% and the inhibition is -5.24% (inactive).

Turning to `Cc1c(NS(=O)(=O)c2cccc(C(=O)Nc3ccc(SC(F)F)cc3)c2)c(=O)n(-c2ccccc2)n1C`, the DAPI nuclei signal change (viability), lower = more cytotoxic is -2.02% and the inhibition was -3.28% (inactive).

Regarding `Cc1ccccc1Cn1c(C)c(C(=O)NCc2cccc(C(F)(F)F)c2)sc1=O`, the DAPI nuclei signal change (viability), lower = more cytotoxic was determined as 2.91% and the inhibition is 13.2% (inactive).

On to `O=S(=O)(Cc1cc(Sc2ccccc2)nc(-c2ccccc2)n1)c1ccccc1`, for which the DAPI nuclei signal change (viability), lower = more cytotoxic came to -1.14% and the inhibition was 12.7% (inactive).

In the case of `O=C(CN1C(=O)NC2(CCCCCC2)C1=O)NCc1ccc(F)cc1`, the DAPI nuclei signal change (viability), lower = more cytotoxic worked out at 0.843% and the inhibition was -2.12% (inactive).

In the case of `CCCCc1ccc(NS(=O)(=O)c2cccc(C(=O)N3CCCN(C)CC3)c2)cc1`, the DAPI nuclei signal change (viability), lower = more cytotoxic was 4.43% and the inhibition was -11.5% (inactive).

Consider `Cn1nccc1NC(=O)Nc1ccc(OC(F)(F)F)cc1`, for which the DAPI nuclei signal change (viability), lower = more cytotoxic was determined as 0.761% and the inhibition was -19.5% (inactive).

As to `COc1cccc(NC(=O)C2(C)CCN2Cc2ccccc2Cl)c1` (centres undefined), the DAPI nuclei signal change (viability), lower = more cytotoxic is 10.6% and the inhibition is -19.4% (inactive).

As for `CN(Cc1c(F)cccc1Cl)C(=O)COC(=O)Cn1cnc2ccccc2c1=O`, the DAPI nuclei signal change (viability), lower = more cytotoxic worked out at 0.959% and the inhibition was -10.1% (inactive).

`CN(C)S(=O)(=O)c1cccc(NC(=S)NCc2ccc3c(c2)OCO3)c1`: the DAPI nuclei signal change (viability), lower = more cytotoxic is 8.91% and the inhibition was -12.9% (inactive).

Regarding `O=C1c2ccccc2C(=O)c2c1cccc2N1CCN(C/C=C/c2ccccc2)CC1`, the DAPI nuclei signal change (viability), lower = more cytotoxic came out at 3.54% and the inhibition was 59.1% (active).

On to `C=CCC[C@H](Cc1ccc(F)cc1)C(=O)OC[C@H](C)NC(=O)[C@H](CC=C)CC(=O)N(CCO)Cc1ccccc1`, for which the DAPI nuclei signal change (viability), lower = more cytotoxic was -5.64% and the inhibition is 27.4% (inactive).

Take `CN(C)CC(O)COc1ccc(C(C)(C)c2ccc(OCC(O)CN(C)C)cc2)cc1` (centres undefined): the DAPI nuclei signal change (viability), lower = more cytotoxic is 20% and the inhibition was 50.5% (active).

For `CN(O)C(=S)c1ccccc1`, the DAPI nuclei signal change (viability), lower = more cytotoxic is -65.1% and the inhibition was 90.7% (inactive).

Take `CCCNC(=O)C1(C)CCN(C(=O)c2ccc(F)cc2Cl)C1` (centres undefined): the DAPI nuclei signal change (viability), lower = more cytotoxic was found to be 8.17% and the inhibition was 2.28% (inactive).

`O=C(CCl)NNc1nc(-c2ccccc2)c2cc(Cl)ccc2n1`: the DAPI nuclei signal change (viability), lower = more cytotoxic is -5.54% and the inhibition is 4.04% (inactive).

As for `CCCOC(=O)c1[nH]c2c(c1C)C(=O)CC(c1cc(OC)c(OC)c(OC)c1)C2` (centres undefined), the DAPI nuclei signal change (viability), lower = more cytotoxic was -10.1% and the inhibition was -26.3% (inactive).

For the compound `Cc1ccc(Cc2c(-c3ccccc3)nc3ccc(Cl)cn23)cc1`, the DAPI nuclei signal change (viability), lower = more cytotoxic came to 0.00442% and the inhibition is -0.293% (inactive).

On to `COc1ccc(Oc2c(Cl)cnn(-c3ccccc3)c2=O)cc1`, for which the DAPI nuclei signal change (viability), lower = more cytotoxic turned out to be 2.85% and the inhibition is -4.37% (inactive).

`C(=N\N1CCN(c2ccccn2)CC1)/C1=C(N2CCOCC2)C(=C/c2ccccc2)/CC1`: the DAPI nuclei signal change (viability), lower = more cytotoxic is 12.6% and the inhibition is 8.28% (inactive).

Regarding `COC(C[C@H](O)CC(=O)COCc1ccccc1)OC`, the DAPI nuclei signal change (viability), lower = more cytotoxic is -39.1% and the inhibition was 53.8% (active).

Take `COc1ccc(CNC(=O)CNC(=O)c2sc3ccccc3c2Cl)cc1OC`: the DAPI nuclei signal change (viability), lower = more cytotoxic was -2.17% and the inhibition is 10.6% (inactive).

With `O=C(Nc1cc2c3c(c1)C1CCCC1CN3CC1CCCC21)c1ccc([N+](=O)[O-])cc1` (centres undefined), the DAPI nuclei signal change (viability), lower = more cytotoxic was -11.5% and the inhibition is 53.3% (active).

Regarding `COc1ccc(Nc2ccc3ccccc3c2)cc1`, the DAPI nuclei signal change (viability), lower = more cytotoxic was determined as 8.55% and the inhibition is 8.64% (inactive).

For `C=CCn1c(SCC(=O)NCC2CCCO2)nc2sc(C)c(C)c2c1=O` (centres undefined), the DAPI nuclei signal change (viability), lower = more cytotoxic amounted to 4.45% and the inhibition is -8.48% (inactive).

As to `CC(C)(C)OC(=O)C[C@@H]1C/C=C\C[C@@H](CC(=O)NCCO)C(=O)N[C@H](Cc2c[nH]c3ccccc23)COC1=O`, the DAPI nuclei signal change (viability), lower = more cytotoxic came to 3.2% and the inhibition was -15.4% (inactive).

On to `CCc1ccc(-n2c(=S)sc3c(=O)n(-c4ccccc4OC)c(=S)[nH]c32)cc1`, for which the DAPI nuclei signal change (viability), lower = more cytotoxic came to 8.9% and the inhibition was -2.37% (inactive).

For `Cn1c(CCN2CCN(c3ccccn3)CC2)nc2cc(NS(=O)(=O)c3ccc(F)cc3)ccc21`, the DAPI nuclei signal change (viability), lower = more cytotoxic is 6.59% and the inhibition is -5.66% (inactive).

Consider `CC(C)OC(=O)c1ccc(NCc2cc(O)ccc2O)cc1Cl`, for which the DAPI nuclei signal change (viability), lower = more cytotoxic is -60.3% and the inhibition is 108% (inactive).
